HSF1 inhib: HSF1 inhibitors in luciferase reporter cells, primary screen, cell-based, NIH3T3, luminescence | NIH3T3-HGL HSE-luciferase, MG132-induced, luminescence 8 h; active compounds read low | actives 0.77% (n = 300,000) | activity change, negative = inhibition, % at 7.5 µM (by protocol) | AID 2098, 2009;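 active = more than half of replicate wells show activity change below -50%, luminescence cut by over half; inconclusive = some wells, but at most half, below -50%; inactive = no replicate well below -50%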;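 note: luciferase reports HSF-1 transcriptional activity via heat shock element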
EBV LMP1 NFkB: EBV LMP1-driven NF-kappaB luciferase reporter inhibitors, primary screen, cell-based, luminescence, single point | LMP1-induced NF-kappaB luciferase reporter cells | inhibition, % at 12.5 µM | actives 0.69% (n = 350,000) | AID 504558, 2011; in the data active = inhibition above about 41%; inconclusive = no clear call, values can overlap the other calls
LGR2 antag: inhibitors of bursicon-induced LGR2 CRE-luciferase signal, primary screen, cell-based, HEK293, CRE-luciferase reporter, bursicon stimulation; inhibition, % at 9.99 µM; actives 0.35% (n = 380,000); bursicon-stimulated, 4 h; Drosophila bursicon receptor LGR2 (rickets);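 active = drop in luminescence signal, shown as inhibition above about 50% in the replicate tests, limit read from the data, passing the limit was not always enough; inconclusive = probably only some replicates passing the limit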;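 note: agonist challenge used bursicon conditioned medium at about half maximal strength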
TWEAK-Fn14 inh: inhibitors of TWEAK-Fn14 signaling, primary screen, luciferase reporter cells, uHTS. TWEAK-stimulated Fn14 reporter cells, luciferase luminescence, 8 h. inhibition, % at 10 µM. actives 2% (n = 360,000). AID 1159606, 2016; in the data active = inhibition above about 50%
HSF-1 act: HSF-1 activators, primary screen, NIH3T3-HGL cells, MG132 stress, luminescence, single point; AID 504408, 2011; actives 1.7% (n = 300,000); activation, % at 9 µM; NIH3T3-HGL HSF-1 luciferase reporter, 8 h; 100% = twice DMSO control signal;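 active = mean replicate activation of at least 50% with a set share of replicates each reaching 50%; inconclusive = only one of those two conditions met; inactive = mean below 50% and too few replicates reaching it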
TROY NFkB inh: inhibitors of TROY-driven NF-kB signaling, primary screen, Q293 LMP1-TROYcd cells, NF-kB luciferase, uHTS; Q293 LMP1-TROYcd NF-kB luciferase reporter, 4 h; inhibition, % at 10 µM; actives 0.98% (n = 360,000); AID 1347056, 2019;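 active = compounds whose plate-normalised and pattern-corrected inhibition of the luciferase reporter signal at the single screening dose is 50% or more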
Large screens that a line does not name were inactive. Sampled rows, rich in hits. Any-hit rate of the full collection: about 3.6%.

C[C@@H]1CCCCO[C@H](CN(C)Cc2ccccc2)[C@@H](C)CN([C@@H](C)CO)C(=O)c2cc(NC(=O)C3CCCCC3)ccc2O1	none (no result: HSF1 inhib, EBV LMP1 NFkB, TWEAK-Fn14 inh, HSF-1 act, TROY NFkB inh)
Nc1ccc2oc(-c3ccccc3Cl)nc2c1	TWEAK-Fn14 inh 51
O=C(N/N=C/c1ccc(F)cc1)c1c(O)c2ccccc2[nH]c1=O	none
Nc1nc(N)c2c(ccc3c2ccn3Cc2cccc([N+](=O)[O-])c2)n1	TWEAK-Fn14 inh 79 (no result: HSF1 inhib, EBV LMP1 NFkB, HSF-1 act)
O/N=C\c1cccn1-c1nccs1	none
CC(C)NC(=O)N[C@@H]1CC[C@@H](CC(=O)N2CCCCC2)O[C@H]1CO	none (no result: HSF1 inhib, EBV LMP1 NFkB, TWEAK-Fn14 inh, HSF-1 act, TROY NFkB inh)
O=C(/C=C/c1ccc(O)cc1)c1ccccc1	HSF-1 act 84
CCOC(=O)N1CCN(C(=O)CSCC(=O)Nc2nc(-c3ccc(-c4ccccc4)cc3)cs2)CC1	LGR2 antag 51, TWEAK-Fn14 inh 93, TROY NFkB inh 57
CCN(CC)CCOC(=O)/C=C/c1ccccc1	none
COc1ccc(C2CC(c3ccccc3)=NN2C(=O)c2cccs2)cc1 (configuration not stated)	HSF-1 act 71
C[C@@H]1CN([C@H](C)CO)C(=O)c2cc(NS(=O)(=O)c3ccccc3)ccc2O[C@@H]1CN(C)CC1CCCCC1	none (no result: HSF1 inhib, EBV LMP1 NFkB, TWEAK-Fn14 inh, HSF-1 act, TROY NFkB inh)
Cc1c(C2=CCN(S(=O)(=O)c3ccc(Br)cc3)CC2)c2ccccc2n1C	HSF1 inhib -60
CC1CCCN(S(=O)(=O)c2cc3c4c(c2)C(C)C(=O)N4CCC3)C1 (configuration not stated)	EBV LMP1 NFkB 69
CNC[C@@H]1Oc2ccc(NC(=O)Nc3ccc(OC)cc3)cc2C(=O)N([C@H](C)CO)C[C@H]1C	none (no result: HSF1 inhib, EBV LMP1 NFkB, TWEAK-Fn14 inh, HSF-1 act, TROY NFkB inh)
COc1cccc(NC(=S)N(CCN(C)C)C(C)c2cccnc2)c1 (configuration not stated)	none
OC[C@@H]1[C@@H](c2ccc(/C=C/c3ccccc3)cc2)[C@H]2CN(Cc3ccncc3)CCCCN12	none (no result: HSF1 inhib, EBV LMP1 NFkB, TWEAK-Fn14 inh, HSF-1 act, TROY NFkB inh)
Cc1ccc(-c2csc(=Nc3cccnc3)n2CCCn2ccnc2)cc1C	EBV LMP1 NFkB 47, TWEAK-Fn14 inh 84, TROY NFkB inh 51 (no result: LGR2 antag)
Cc1cc(Sc2nnc(N)s2)c2ccccc2n1	EBV LMP1 NFkB 71, LGR2 antag 58, TWEAK-Fn14 inh 90, HSF-1 act 136
C[C@@H]1CN([C@H](C)CO)C(=O)Cc2cc(NC(=O)Cn3cnnn3)ccc2O[C@H]1CN(C)Cc1ccccc1	none (no result: HSF1 inhib, EBV LMP1 NFkB, TWEAK-Fn14 inh, HSF-1 act, TROY NFkB inh)
COc1ccc2c3c(n(C)c2c1)[C@@H](CO)N(Cc1nccs1)CC31CN(C)C1	none (no result: HSF1 inhib, EBV LMP1 NFkB, TWEAK-Fn14 inh, HSF-1 act, TROY NFkB inh)
C[C@@H]1CN([C@@H](C)CO)C(=O)Cc2cc(NS(=O)(=O)c3ccccc3)ccc2O[C@H]1CN(C)Cc1ccc(C(=O)O)cc1	none (no result: HSF1 inhib, EBV LMP1 NFkB, TWEAK-Fn14 inh, HSF-1 act, TROY NFkB inh)
C[C@H]1CCCCO[C@H](CN(C)Cc2ccc(C(=O)O)cc2)[C@@H](C)CN([C@@H](C)CO)C(=O)c2cc(NS(=O)(=O)c3ccc(Cl)cc3)ccc2O1	none (no result: HSF1 inhib, EBV LMP1 NFkB, TWEAK-Fn14 inh, HSF-1 act, TROY NFkB inh)
NC1=NC(=O)/C(=C/c2ccc(Br)cc2)S1	EBV LMP1 NFkB 74
C=CS(=O)(=O)N(Cc1ccccc1Br)[C@H](CO)Cc1ccccc1	TWEAK-Fn14 inh 51 (no result: HSF1 inhib, HSF-1 act)
C[C@@H]1CN([C@@H](C)CO)C(=O)Cc2cc(NS(=O)(=O)c3ccc(F)cc3)ccc2O[C@H]1CN(C)Cc1ccc(-c2ccccc2)cc1	none (no result: HSF1 inhib, EBV LMP1 NFkB, TWEAK-Fn14 inh, HSF-1 act, TROY NFkB inh)
CC(C)CC#Cc1ccc2c(c1)O[C@@H](CN(C)C(=O)c1ccncc1)[C@@H](C)CN([C@@H](C)CO)S2(=O)=O	none (no result: HSF1 inhib, EBV LMP1 NFkB, TWEAK-Fn14 inh, HSF-1 act, TROY NFkB inh)
CC(=O)Cn1cnc2c(cnn2-c2ccc(C)c(C)c2)c1=O	HSF-1 act 59.0
O=[N+]([O-])c1cc(Oc2cccnc2)cc([N+](=O)[O-])c1	none
CCOC(=O)c1c(CSCc2ccccc2)oc2ccc(O)c(CN(C)C)c12	HSF1 inhib -79
COc1cc(CNCc2ccccc2Cl)ccc1OCC(=O)NC1CCCCC1	TWEAK-Fn14 inh 86
Cc1nc(Nc2ccc(S(=O)(=O)N3CCCCC3C)cc2)c2nnn(Cc3ccccc3)c2n1 (configuration not stated)	TWEAK-Fn14 inh 66
O=C(C1CCN(S(=O)(=O)c2cccc3cccnc23)CC1)N1CCN(c2ccc(Cl)cc2)CC1	TWEAK-Fn14 inh 51
CC1Cc2nc(SCC(=O)N3CCN(c4ccccc4)CC3)n(C)c(=O)c2S1 (configuration not stated)	EBV LMP1 NFkB 77.2
COc1ccc(NS(=O)(=O)c2cc(NC(=O)c3cncc(Br)c3)ccc2OC)cc1	TWEAK-Fn14 inh 52 (no result: HSF1 inhib, HSF-1 act)
COc1cccc(/C=N/Nc2nc(Nc3ccccc3)nc(-n3nc(C)cc3C)n2)c1O	none
